Test results from PMC7862700, “An all-to-all approach to the identification of sequence-specific readers for epigenetic DNA modifications on cytosine”.

What was measured:
Test in all cases: DAPPL (digital affinity profiling via proximity ligation, sequencing); 10 mM Tris-HCl pH 7.5, 50 mM NaCl, 1 mM DTT, 4% glycerol, room temperature, 30 min; GST-TFs on glutathione beads, 16-mer random dsDNA library, 0.1% formaldehyde crosslink after washing; high values mean tight binding
Details in all cases: protein: recombinant; tags: N-terminal GST; dsDNA, one strand shown
[1] = target: ELF4 (Homo sapiens, UniProt Q99607 1-663)
Sequence of ELF4 (Q99607 whole entry, the tested form may be a part): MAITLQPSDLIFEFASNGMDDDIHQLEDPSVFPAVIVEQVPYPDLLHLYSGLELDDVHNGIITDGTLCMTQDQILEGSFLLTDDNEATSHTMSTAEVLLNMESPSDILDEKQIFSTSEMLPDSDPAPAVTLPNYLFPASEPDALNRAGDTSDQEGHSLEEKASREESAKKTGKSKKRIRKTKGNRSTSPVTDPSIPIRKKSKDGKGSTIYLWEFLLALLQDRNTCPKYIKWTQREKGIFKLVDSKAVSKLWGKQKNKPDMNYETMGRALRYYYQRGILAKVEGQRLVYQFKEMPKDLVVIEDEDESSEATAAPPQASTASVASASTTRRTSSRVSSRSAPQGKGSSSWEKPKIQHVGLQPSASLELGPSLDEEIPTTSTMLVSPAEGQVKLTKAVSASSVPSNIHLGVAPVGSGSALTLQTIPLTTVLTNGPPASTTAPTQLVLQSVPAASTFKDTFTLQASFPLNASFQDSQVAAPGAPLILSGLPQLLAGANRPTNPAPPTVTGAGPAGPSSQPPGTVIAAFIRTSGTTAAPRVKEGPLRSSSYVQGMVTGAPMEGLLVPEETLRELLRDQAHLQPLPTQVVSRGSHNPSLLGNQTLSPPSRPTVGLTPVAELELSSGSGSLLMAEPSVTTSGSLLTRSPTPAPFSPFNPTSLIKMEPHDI
How it was run: (§1)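 Human transcription factors carrying a GST fusion were produced in yeast, bound to glutathione beads, tagged with DNA barcodes and pooled together with a tag-only sample. Each pool was held with 200 nmole of a random double-stranded 16-mer DNA library in Tris/NaCl/DTT/glycerol buffer for 30 min at room temperature, then washed, crosslinked in 0.1% formaldehyde, proximity-ligated with BsaI/T4 ligase (1 h, 37 °C), PCR-amplified and sequenced on an Illumina NextSeq500. Binding signal is the read frequency of each hexamer for a given factor divided by its frequency in the tag-only sample.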

[2] = target: T1, ELK4 (Homo sapiens, UniProt P28324-2 1-405)
T1 sequence: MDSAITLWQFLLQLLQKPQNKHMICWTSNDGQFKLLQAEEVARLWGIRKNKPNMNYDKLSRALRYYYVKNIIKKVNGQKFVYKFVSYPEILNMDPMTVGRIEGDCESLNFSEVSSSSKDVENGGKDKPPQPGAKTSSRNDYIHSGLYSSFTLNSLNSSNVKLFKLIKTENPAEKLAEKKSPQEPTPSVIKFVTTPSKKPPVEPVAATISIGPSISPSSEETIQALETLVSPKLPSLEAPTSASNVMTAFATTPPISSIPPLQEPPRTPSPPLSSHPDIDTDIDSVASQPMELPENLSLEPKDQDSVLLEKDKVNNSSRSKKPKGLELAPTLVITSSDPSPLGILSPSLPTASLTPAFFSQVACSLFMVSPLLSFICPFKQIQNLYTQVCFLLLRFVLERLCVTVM
How it was run: as §1

[3] = target: T2, ETV2 (Homo sapiens, UniProt O00321 1-342)
T2 sequence: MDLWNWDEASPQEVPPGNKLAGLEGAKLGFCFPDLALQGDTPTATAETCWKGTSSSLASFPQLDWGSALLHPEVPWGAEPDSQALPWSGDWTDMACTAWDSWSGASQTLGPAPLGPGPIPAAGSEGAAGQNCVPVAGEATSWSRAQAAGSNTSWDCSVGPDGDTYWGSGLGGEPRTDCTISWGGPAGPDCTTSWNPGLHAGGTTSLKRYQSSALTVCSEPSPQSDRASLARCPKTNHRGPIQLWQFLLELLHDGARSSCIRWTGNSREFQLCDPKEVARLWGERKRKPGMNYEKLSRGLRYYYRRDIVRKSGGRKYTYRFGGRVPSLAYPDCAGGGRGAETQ
How it was run: as §1

[4] = target: T3, ELF3 (Homo sapiens, UniProt P78545 1-371)
T3 sequence: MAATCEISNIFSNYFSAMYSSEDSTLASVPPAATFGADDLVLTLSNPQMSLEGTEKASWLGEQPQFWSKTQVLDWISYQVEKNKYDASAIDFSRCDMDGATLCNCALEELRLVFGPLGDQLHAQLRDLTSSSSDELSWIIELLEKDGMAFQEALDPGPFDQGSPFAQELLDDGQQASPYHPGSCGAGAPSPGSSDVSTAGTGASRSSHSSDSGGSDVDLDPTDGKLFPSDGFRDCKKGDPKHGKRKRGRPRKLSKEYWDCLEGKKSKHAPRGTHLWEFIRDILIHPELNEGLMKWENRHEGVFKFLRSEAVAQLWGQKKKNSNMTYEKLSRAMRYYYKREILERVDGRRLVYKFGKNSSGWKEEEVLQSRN
How it was run: as §1

[5] = target: CRX (Homo sapiens, UniProt O43186 1-299)
Sequence of CRX (O43186 whole entry): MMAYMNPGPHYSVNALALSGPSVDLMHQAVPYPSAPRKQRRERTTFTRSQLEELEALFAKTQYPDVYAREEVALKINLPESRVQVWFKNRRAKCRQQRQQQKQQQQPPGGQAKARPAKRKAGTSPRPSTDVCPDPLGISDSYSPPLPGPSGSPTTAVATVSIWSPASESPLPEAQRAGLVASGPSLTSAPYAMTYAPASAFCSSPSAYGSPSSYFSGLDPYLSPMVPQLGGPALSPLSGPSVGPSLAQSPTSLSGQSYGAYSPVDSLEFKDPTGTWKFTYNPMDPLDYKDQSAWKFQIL
How it was run: as §1

[6] = target: T4, ERF (Homo sapiens, UniProt P50548 1-548)
T4 sequence: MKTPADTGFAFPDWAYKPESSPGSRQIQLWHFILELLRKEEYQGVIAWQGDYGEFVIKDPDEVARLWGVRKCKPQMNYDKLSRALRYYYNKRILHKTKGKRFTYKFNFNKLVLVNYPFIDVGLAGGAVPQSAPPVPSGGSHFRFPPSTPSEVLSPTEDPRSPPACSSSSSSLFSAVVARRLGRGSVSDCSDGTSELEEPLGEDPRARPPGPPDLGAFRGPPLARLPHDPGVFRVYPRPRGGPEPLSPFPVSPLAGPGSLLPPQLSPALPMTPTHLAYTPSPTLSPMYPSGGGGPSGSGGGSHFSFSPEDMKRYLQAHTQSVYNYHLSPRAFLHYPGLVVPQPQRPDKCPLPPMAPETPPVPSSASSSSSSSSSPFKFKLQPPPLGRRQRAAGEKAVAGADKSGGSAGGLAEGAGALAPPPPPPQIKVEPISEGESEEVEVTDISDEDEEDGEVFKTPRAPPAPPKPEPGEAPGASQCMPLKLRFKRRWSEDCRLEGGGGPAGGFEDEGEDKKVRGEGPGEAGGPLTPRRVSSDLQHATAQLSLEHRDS
How it was run: as §1

[7] = target: T5, ETV3L (Homo sapiens, UniProt Q6ZN32 1-361)
T5 sequence: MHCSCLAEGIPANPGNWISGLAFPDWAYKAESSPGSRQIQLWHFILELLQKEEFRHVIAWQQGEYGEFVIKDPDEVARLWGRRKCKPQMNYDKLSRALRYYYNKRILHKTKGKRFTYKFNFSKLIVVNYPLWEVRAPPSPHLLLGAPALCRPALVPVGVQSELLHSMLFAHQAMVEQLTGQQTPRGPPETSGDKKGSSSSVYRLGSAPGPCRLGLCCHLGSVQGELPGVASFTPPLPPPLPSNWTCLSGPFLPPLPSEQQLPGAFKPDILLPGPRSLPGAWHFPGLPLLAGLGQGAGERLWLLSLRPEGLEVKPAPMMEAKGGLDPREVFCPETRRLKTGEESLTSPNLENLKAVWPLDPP
How it was run: as §1

[8] = target: T6, ETS2 (Homo sapiens, UniProt P15036 1-469)
T6 sequence: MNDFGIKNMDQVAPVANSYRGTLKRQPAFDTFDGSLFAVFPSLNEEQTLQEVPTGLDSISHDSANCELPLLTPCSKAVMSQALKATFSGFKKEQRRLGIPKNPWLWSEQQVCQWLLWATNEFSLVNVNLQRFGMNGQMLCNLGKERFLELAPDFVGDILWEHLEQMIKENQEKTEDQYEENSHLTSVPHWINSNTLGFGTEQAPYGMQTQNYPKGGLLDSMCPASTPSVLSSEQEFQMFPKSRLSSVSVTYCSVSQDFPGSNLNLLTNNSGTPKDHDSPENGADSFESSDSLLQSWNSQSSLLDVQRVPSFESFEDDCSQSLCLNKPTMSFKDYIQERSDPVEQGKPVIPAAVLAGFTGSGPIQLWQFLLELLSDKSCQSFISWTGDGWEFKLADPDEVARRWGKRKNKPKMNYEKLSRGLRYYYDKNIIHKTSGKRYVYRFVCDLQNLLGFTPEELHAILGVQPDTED
How it was run: as §1

[9] = target: T7, ETV7 (Homo sapiens, UniProt Q9Y603 1-341)
T7 sequence: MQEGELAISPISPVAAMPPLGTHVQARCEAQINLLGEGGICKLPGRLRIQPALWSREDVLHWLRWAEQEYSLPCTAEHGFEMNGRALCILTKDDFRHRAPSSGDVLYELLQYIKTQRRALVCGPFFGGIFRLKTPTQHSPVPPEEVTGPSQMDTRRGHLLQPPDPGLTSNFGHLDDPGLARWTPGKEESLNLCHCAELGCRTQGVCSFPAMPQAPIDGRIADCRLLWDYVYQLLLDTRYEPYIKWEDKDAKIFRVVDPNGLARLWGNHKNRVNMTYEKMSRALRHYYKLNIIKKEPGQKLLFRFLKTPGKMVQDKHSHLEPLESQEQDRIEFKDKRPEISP
How it was run: as §1

[10] = target: T8, ELF5 (Homo sapiens, UniProt Q9UKW6-2 1-255)
T8 sequence: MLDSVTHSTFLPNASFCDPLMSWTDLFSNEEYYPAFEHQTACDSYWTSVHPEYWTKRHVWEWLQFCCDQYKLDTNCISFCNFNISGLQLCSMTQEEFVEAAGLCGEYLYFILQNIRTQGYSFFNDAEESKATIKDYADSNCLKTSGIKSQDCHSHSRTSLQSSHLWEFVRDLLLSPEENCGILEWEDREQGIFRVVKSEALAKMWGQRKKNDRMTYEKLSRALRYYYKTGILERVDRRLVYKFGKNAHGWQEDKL
How it was run: as §1

[11] = target: ETV6 (Homo sapiens, UniProt P41212 1-452)
Sequence of ETV6 (P41212 whole entry): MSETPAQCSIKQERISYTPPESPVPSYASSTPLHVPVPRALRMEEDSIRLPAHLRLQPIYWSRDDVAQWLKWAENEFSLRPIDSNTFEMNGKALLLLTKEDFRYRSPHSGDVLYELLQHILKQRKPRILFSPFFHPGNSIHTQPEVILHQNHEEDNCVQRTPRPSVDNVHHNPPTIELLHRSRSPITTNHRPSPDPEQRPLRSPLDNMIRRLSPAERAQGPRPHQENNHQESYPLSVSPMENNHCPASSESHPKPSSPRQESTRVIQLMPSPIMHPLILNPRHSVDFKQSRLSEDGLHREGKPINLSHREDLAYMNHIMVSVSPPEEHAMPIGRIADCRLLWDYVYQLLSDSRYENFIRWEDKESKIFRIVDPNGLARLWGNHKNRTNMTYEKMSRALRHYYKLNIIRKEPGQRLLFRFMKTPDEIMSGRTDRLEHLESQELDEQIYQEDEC
How it was run: as §1

**Q.** Which results are given for TTGACG?
**A.** binding signal [1]: 1.15 fold enrichment (6-mer frequency, TF over GST control); binding signal [2]: 1.21 fold enrichment (6-mer frequency, TF over GST control); binding signal [3]: 1.23 fold enrichment (6-mer frequency, TF over GST control); binding signal [4]: 1.21 fold enrichment (6-mer frequency, TF over GST control); binding signal [5]: 1.01 fold enrichment (6-mer frequency, TF over GST control); binding signal [6]: 1.27 fold enrichment (6-mer frequency, TF over GST control); binding signal [7]: 1.12 fold enrichment (6-mer frequency, TF over GST control); binding signal [8]: 1.08 fold enrichment (6-mer frequency, TF over GST control); binding signal [9]: 1.19 fold enrichment (6-mer frequency, TF over GST control); binding signal [10]: 1.07 fold enrichment (6-mer frequency, TF over GST control); binding signal [11]: 1.15 fold enrichment (6-mer frequency, TF over GST control)
